In PubChem BioAssay AID1159580 (chemical genetic matrix, 2015):
Among all 5,500 compounds or so, about 2,000 (36%) were called active. About 18% were inconclusive and are not listed. No stated cut-off is given here; in the data, active means normalized growth mostly below about 0.91 (no sharp cut-off); inconclusive means no clear call, values can overlap the other calls; inactive means mostly above about 0.92. The list shows a part of the results.

Test: chemical genetic growth profiling, strain panel (AID 1159580);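 further: tested at 20 µM; growth read once vehicle control cultures reached saturation at 30 °C; 1 = growth at the plate median or of vehicle wells; lower values mean less growth of the strain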
Conditions: growth OD

Measured: normalized growth

CCCCC(CC)CN=C(N)NC(N)=NCCCCCCN=C(N)NC(N)=NCC(CC)CCCC (centres undefined)
active: S. cerevisiae deletion strains, locus YKL009W, strain mrt4, active compounds read low 0.0745 | S. cerevisiae deletion strains, locus YKL068W, active compounds read low 0.0576 | S. cerevisiae deletion strains, locus YKL085W, strain MDH1 (second series), active compounds read low 0.0564 | S. cerevisiae deletion strains, locus YKL085W, strain MDH1, active compounds read low 0.0564 | S. cerevisiae deletion strains, locus YKL160W, strain elf1, active compounds read low 0.0635 | S. cerevisiae deletion strains, locus YKL190W, strain CNB1, active compounds read low 0.05 | S. cerevisiae deletion strains, locus YKR001C, strain vps1, active compounds read low 0.0639 | S. cerevisiae deletion strains, locus YKR026C, strain gcn3, active compounds read low 0.0659 | S. cerevisiae deletion strains, locus YKR091W, strain srl3, active compounds read low 0.0594 | S. cerevisiae deletion strains, locus YLL001W, strain dnm1, active compounds read low 0.0606 | S. cerevisiae deletion strains, locus YLL026W, active compounds read low 0.0577 | S. cerevisiae deletion strains, locus YLL041C, strain sdh2, active compounds read low 0.0581 | S. cerevisiae deletion strains, locus YLR027C, strain aat2, active compounds read low 0.0557 | S. cerevisiae deletion strains, locus YLR039C, strain RIC1, active compounds read low 0.0876 | S. cerevisiae deletion strains, locus YLR058C, strain SHM2, active compounds read low 0.0571 | S. cerevisiae deletion strains, locus YLR102C, strain apc9, active compounds read low 0.0596 | S. cerevisiae deletion strains, locus YLR113W, strain HOG1, active compounds read low 0.113 | S. cerevisiae deletion strains, locus YLR221C, strain rsa3, active compounds read low 0.0636 | S. cerevisiae deletion strains, locus YLR258W, strain gsy2, active compounds read low 0.0577 | S. cerevisiae deletion strains, locus YLR262C, strain YPT6 (second series), active compounds read low 0.0725 | S. cerevisiae deletion strains, locus YLR262C, strain YPT6, active compounds read low 0.104 | S. cerevisiae deletion strains, locus YLR268W, strain sec22, active compounds read low 0.0602 | S. cerevisiae deletion strains, locus YLR320W, strain mms22, active compounds read low 0.0987 | S. cerevisiae deletion strains, locus YLR330W, strain CHS5, active compounds read low 0.0561 | S. cerevisiae deletion strains, locus YLR342W, strain FKS1 (second series), active compounds read low 0.0721 | S. cerevisiae deletion strains, locus YLR342W, strain FKS1, active compounds read low 0.0635 | S. cerevisiae deletion strains, locus YLR357W, strain rsc2, active compounds read low 0.127 | S. cerevisiae deletion strains, locus YLR370C, strain arc18, active compounds read low 0.0632 | S. cerevisiae deletion strains, locus YLR371W, strain rom2, active compounds read low 0.0612 | S. cerevisiae deletion strains, locus YLR384C, strain iki3, active compounds read low 0.0589 | S. cerevisiae deletion strains, locus YLR418C, strain cdc73, active compounds read low 0.0906 | S. cerevisiae deletion strains, locus YML016C, strain PPZ1, active compounds read low 0.0539 | S. cerevisiae deletion strains, locus YML032C, strain rad52, active compounds read low 0.0626 | S. cerevisiae deletion strains, locus YML120C, strain ndi1, active compounds read low 0.0582 | S. cerevisiae deletion strains, locus YML124C, strain tub3, active compounds read low 0.058 | S. cerevisiae deletion strains, locus YMR058W, strain fet3, active compounds read low 0.0606 | S. cerevisiae deletion strains, locus YMR078C, strain ctf18, active compounds read low 0.0695 | S. cerevisiae deletion strains, locus YMR125W, strain sto1, active compounds read low 0.0772 | S. cerevisiae deletion strains, locus YMR129W, active compounds read low 0.0584 | S. cerevisiae deletion strains, locus YMR205C, strain PFK2, active compounds read low 0.0839 | S. cerevisiae deletion strains, locus YMR223W, strain ubp8, active compounds read low 0.0589 | S. cerevisiae deletion strains, locus YMR231W, strain pep5, active compounds read low 0.0657 | S. cerevisiae deletion strains, locus YMR263W, strain SAP30, active compounds read low 0.0593 | S. cerevisiae deletion strains, locus YMR307W, strain GAS1, active compounds read low 0.118 | S. cerevisiae deletion strains, locus YNL067W, strain RPL9B, active compounds read low 0.051 | S. cerevisiae deletion strains, locus YNL071W, strain lat1, active compounds read low 0.0619 | S. cerevisiae deletion strains, locus YNL128W, strain TEP1, active compounds read low 0.0666 | S. cerevisiae deletion strains, locus YNL183C, strain NPR1, active compounds read low -0.00134 | S. cerevisiae deletion strains, locus YNL209W, strain ssb2, active compounds read low 0.0592 | S. cerevisiae deletion strains, locus YNL233W, strain BNI4, active compounds read low 0.06 | S. cerevisiae deletion strains, locus YNL248C, strain rpa49, active compounds read low 0.0743 | S. cerevisiae deletion strains, locus YNL250W, strain rad50, active compounds read low 0.0631 | S. cerevisiae deletion strains, locus YNL271C, strain bni1, active compounds read low 0.0667 | S. cerevisiae deletion strains, locus YNL298W, strain CLA4, active compounds read low 0.0608 | S. cerevisiae deletion strains, locus YNL307C, strain MCK1, active compounds read low 0.0671 | S. cerevisiae deletion strains, locus YNL322C, strain KRE1 (second series), active compounds read low 0.0646 | S. cerevisiae deletion strains, locus YNL322C, strain KRE1, active compounds read low 0.05 | S. cerevisiae deletion strains, locus YNR049C, strain mso1, active compounds read low 0.058 | S. cerevisiae deletion strains, locus YNR052C, strain pop2, active compounds read low 0.0629 | S. cerevisiae deletion strains, locus YOL006C, strain TOP1, active compounds read low 0.124 | S. cerevisiae deletion strains, locus YOL012C, strain htz1 0.144 | S. cerevisiae deletion strains, locus YOL147C, strain pex11, active compounds read low 0.058 | S. cerevisiae deletion strains, locus YOR001W, strain rrp6, active compounds read low 0.0671 | S. cerevisiae deletion strains, locus YOR061W, strain CKA2, active compounds read low 0.0521 | S. cerevisiae deletion strains, locus YOR069W, strain VPS5, active compounds read low 0.0535 | S. cerevisiae deletion strains, locus YOR070C, strain gyp1, active compounds read low 0.0584 | S. cerevisiae deletion strains, locus YOR080W, strain dia2, active compounds read low 0.0635 | S. cerevisiae deletion strains, locus YOR083W, strain WHI5, active compounds read low 0.0619 | S. cerevisiae deletion strains, locus YOR106W, strain vam3, active compounds read low 0.0658 | S. cerevisiae deletion strains, locus YOR136W, strain idh2, active compounds read low 0.0692 | S. cerevisiae deletion strains, locus YOR144C, strain elg1, active compounds read low 0.0567 | S. cerevisiae deletion strains, locus YOR184W, strain ser1, active compounds read low 0.0701 | S. cerevisiae deletion strains, locus YOR231W, strain MKK1, active compounds read low 0.0983 | S. cerevisiae deletion strains, locus YOR265W, strain rbl2, active compounds read low 0.0559 | S. cerevisiae deletion strains, locus YOR270C, strain vph1, active compounds read low 0.0983 | S. cerevisiae deletion strains, locus YOR290C, strain snf2, active compounds read low 0.0664 | S. cerevisiae deletion strains, locus YOR316C, strain cot1, active compounds read low 0.0588 | S. cerevisiae deletion strains, locus YPL051W, strain arl3, active compounds read low 0.0606 | S. cerevisiae deletion strains, locus YPL055C, strain LGE1, active compounds read low 0.0672 | S. cerevisiae deletion strains, locus YPL078C, strain atp4, active compounds read low 0.0617 | S. cerevisiae deletion strains, locus YPL106C, strain sse1, active compounds read low 0.0996 | S. cerevisiae deletion strains, locus YPL240C, strain hsp82, active compounds read low 0.0572 | S. cerevisiae deletion strains, locus YPL256C, strain CLN2, active compounds read low 0.111 | S. cerevisiae deletion strains, locus YPR119W, strain clb2, active compounds read low 0.0609 | S. cerevisiae deletion strains, locus YPR141C, strain kar3, active compounds read low 0.0639 | S. cerevisiae deletion strains, locus YPR163C, strain tif3, active compounds read low 0.0715 | S. cerevisiae deletion strains, locus YPR167C, strain met16, active compounds read low 0.0622 | S. cerevisiae deletion strains, strain wtn01, active compounds read low 0.0578 | S. cerevisiae strains, strain wild type, active compounds read low 0.0505
